TDP1 cell noCPT – qHTS for Inhibitors of human tyrosyl-DNA phosphodiesterase 1 (TDP1): qHTS in cells in absence of CPT; 420,000 compounds, 15% hits; Potency, µM (doses to about 46.2 µM), inactives show at the highest dose activity change, negative = growth inhibition, usual class: inhibitors; DT40 Tdp1-/- hTDP1 cells, no CPT, ATP luminescence, 48 h; also: potency is read from the fitted curve at half-maximal effect; nearly all actives have a fitted effect of over 55% in size
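Chicken DT40 Tdp1-/- cells stably complemented with human TDP1 were seeded at 400 cells/well with DMSO in place of 20 nM camptothecin. After compound pinning, cells grew at least 48 hr at 37 °C; viability read by CellTiter-Glo luminescence.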
HT1080-NT tox – kills 2HG-producing HT-1080-NT fibrosarcoma cells; Potency, µM (doses to about 46.1 µM), for inactives: at the top dose activity, negative = less viability, usual class: cytotoxic; 360,000 compounds, 1.6% hits; HT-1080-NT fibrosarcoma viability, CellTiter-Glo ATP luminescence, 48 h;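 also: NT is the 2HG producing partner of a matched IDH1 knockdown line; potency is read from the fitted curve at half-maximal effect; 0% = DMSO-treated cells and -100% = media-only wells without cells; nearly all actives have a fitted effect of over 55% in size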
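Viability by CellTiter-Glo luminescence after 48 h compound exposure at 37C of HT-1080-NT cells (750/well, RPMI, 5% FBS). % activity scaled between DMSO wells and medium-only wells, then curve-fitted and categorized by curve class.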
HT1080 IDH1KD tx – kills HT-1080 cells with IDH1 knockdown. 360,000 compounds, 2% hits. Potency, µM (doses to about 46.1 µM), for the others: at the highest dose activity, negative = toxicity, usual class: cytotoxic. HT-1080 IDH1 knockdown viability, ATP luminescence, 48 h. AID 686971;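 also: potency is read from the fitted curve at half-maximal effect; 0% = DMSO wells and -100% = cell-free medium wells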
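Knockdown cells (IDH1KD HT-1080) received compounds 2 h after plating at 750 cells/well and were kept 48 h at 37 °C in 5% FBS RPMI. A CellTiter-Glo luminescence read gave % activity for curve fitting.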
TDP1 cell CPT – DT40-hTDP1 cell growth loss with CPT; chicken DT40 Tdp1-/-;hTDP1 cells + 20 nM CPT, ATP luminescence, 48 h; Potency, µM (series often up to 46.2 µM), for inactives: top-dose activity change, negative = growth inhibition, actives largely listed as inhibitors; 420,000 compounds, 12% hits; AID 686979; also: potency is read from the fitted curve at half-maximal effect; nearly all actives have a fitted effect of over 55% in size
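Chicken DT40 Tdp1-/- cells complemented with human TDP1, 400 cells/well, exposed to compounds plus 20 nM camptothecin for at least 48 h at 37 C; viability read as ATP content by CellTiter-Glo luminescence.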
uPA surface inh – blocks generation of uPA at the cell surface | cell surface uPA generation assay, qHTS | Potency, µM (highest dose often 38.3 µM), inactives show at the top dose activity change, negative = inhibition, usual class: inhibitors | 330,000 compounds, 0.31% hits; active = well fitted inhibition curve with a large enough effect; inconclusive = small, poorly fitted or top-dose-only effect; inactive = no such curve, though single readings can be large or run the other way; tested in mouse RAW 264.7 cells; also: potency is read from the fitted curve at half-maximal effect; nearly all actives have a fitted effect of over 55% in size
IL1B secr inh – inflammasome signaling inhibition, IL-1 beta readout; THP-1 LPS/ATP IL-1B secretion, AlphaLISA, 16 h; active compounds read low; activity change, % at 57.5 µM; 360,000 compounds, 4.7% hits; in the data active = activity change below about -50%; inconclusive = mostly about -30% to -49%
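THP-1 cells pretreated 1 hr with compounds (up to 57.5 uM final), then stimulated with LPS (250 ng/mL final) plus ATP (1.25 mM final); secreted IL-1B measured by AlphaLISA after 16 hr, decreased signal indicating inhibition.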
* marks the source's active call; other numbers are inactive results; ? = inconclusive; · = not tested or not shown. Most compounds without a hit are left out; they make up all but 19% or so of the library. Unless noted, calls follow the shape of the dose curve; as a rule, active = well fitted curve in the direction sought with a large enough effect; inconclusive = small, poorly fitted or top-dose-only effect, or another doubt; inactive = no such curve, though single readings can be large; an effect the other way counts as inactive or inconclusive. Unless noted, % is scaled to controls: 0 for no effect and ±100 for the full control effect.

SMILES	TDP1 cell noCPT	HT1080-NT tox	HT1080 IDH1KD tx	TDP1 cell CPT	uPA surface inh	IL1B secr inh
O=C(OCc1cn([C@@H]2C[C@H](c3ccccc3)N(C(=O)C3CCCCC3)C[C@H]2O)nn1)c1ccccc1	?	-2.5%	16.6%	-16.2%	·	-1.3
Cc1cc(N2CCC(C(=O)N3CCN(c4cccc(C)c4C)CC3)CC2)n2ncnc2n1	20.6µM*	-3.3%	-5.9%	?	-6.9%	-24.7
COc1ccc(-c2nc3sc(CCNC(=O)c4cc(Cl)ccc4OC)c(C)n3n2)cc1	13µM*	·	·	16.4µM*	·	·
CCOC(=O)C1(CCc2ccccc2)CCN(Cc2ccc(OC)cc2)CC1	9.4%	-13.8%	-1.9%	-14.4%	-1.4%	-28.7
COc1ccc(N2CCOCC2)c(NC(=O)c2ccc3c(c2)OCO3)c1	20.6µM*	3.7%	0.0%	?	-5.2%	-8.9
O=C(O)CNc1nc(-c2ccccc2)nc2ccccc12	-15.0%	1.9%	-2.9%	-6.8%	4.0%	20.3
Cc1cccc(N(C)C(=O)Cn2cnc3nc4c(cc3c2=O)CCCC4)c1	-20.0%	·	·	-22.7%	·	·
FC(F)(F)c1nc(N2CCCC2)ncc1-c1nnnn1-c1ccc(Cl)cc1	18.4µM*	-20.8%	?	20.6µM*	-5.1%	-16.8
CC(=O)N1CCN(Cc2cc(=O)oc3cc(C)cc(C)c23)CC1	-15.1%	4.2%	15.5%	-1.7%	·	-15.3
Cc1cc(=O)[nH]c(-n2nc(C)cc2C)n1	23.1µM*	-23.3%	?	23.1µM*	-1.1%	15.5
O=C(NCC(c1cccs1)N1CCOCC1)c1cnc(Cl)c(Cl)c1 (stereo not given)	?	?	-1.9%	?	?	-98.5*
COc1ccc(C)cc1NC(=O)C(=O)NCC(c1cccnc1)N1CCc2ccccc21 (stereo not given)	14.6µM*	·	·	?	·	·
Clc1ccc(-c2nnc(NCCN3CCCC3)c3ccccc23)cc1	-25.4%	-11.6%	-7.2%	-22.7%	8.8%	?
CC1=Nc2cc(C(=O)NCC3CCCO3)ccc2Sc2ccc(Br)cc21 (stereo not given)	5.8µM*	10.3µM*	16.4µM*	3.66µM*	?	58.6
Fc1ccc(CNc2nc(-c3ccccc3)nc3ccccc23)cc1	?	?	-17.5%	?	7.0%	-62.1*
O=C(Nc1ccc2c(c1)C(=O)c1ccccc1-2)c1ccccc1	?	12.9%	-3.4%	7.5%	-1.0%	4.3
O=[N+]([O-])c1cccc2c(Br)[nH]nc12	?	·	·	31.6µM*	·	·
CCOC(=O)N1CCN(C(=O)c2ccc3c(c2)N=C(CC)c2cc(C)ccc2S3)CC1	10.3µM*	9.6%	-14.3%	16.4µM*	6.2%	-4.1
O=C(c1ccc(CS(=O)c2ccccc2Cl)o1)N1CCN(c2cccc(C(F)(F)F)c2)CC1 (stereo not given)	0.517µM*	·	·	0.651µM*	·	·
O=C(CCNC(=O)c1ccc(Br)cc1)Nc1ccccc1N1CCCCC1	?	-13.3%	-19.3%	?	-3.7%	-80.2*
C=CCNc1nc(NCc2ccccc2)c(C#N)c2c1CN(C)CC2	?	?	?	18.4µM*	-6.5%	?
CC(C)(C)OC(=O)N1CCCC(C(=O)Nc2ccc(C(=O)NCCc3ccccc3)cc2)C1 (stereo not given)	?	2.3%	2.1%	?	-12.6%	26.9

Compound activity from PubChem.
